Measured values published in PubChem BioAssay (NCATS).
Results filed as inconclusive are left out. Values without a mark were called inactive. Active and inactive are the calls of the source. The call rests on the fitted dose curve; in most records, active means well fitted cell-killing curve with a large enough effect; inconclusive means small, poorly fitted or top-dose-only effect; inactive means flat fitted curve, though single readings scatter.

Assay: Cell Viability - Mesenchymal (AID 546);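 further: cells exposed to compound for 40 hours before reading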;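 on activity change, negative = cytotoxicity: 0% = DMSO only and -100% = 100 µM tamoxifen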
Conditions: mesenchymal cells viability, qHTS; activity change, negative = cytotoxicity: at 91.7 µM (top of the series)
From the text: NIH Chemical Genomics Center [NCGC]
NIH Molecular Libraries Screening Centers Network [MLSCN]
National Institutes of Environmental Health Sciences [NIEHS]
National Toxicology Program [NTP]
We have developed a 1536-well cell-based assay for quantitative high throughput screening (qHTS) against a number of cell lines to determine in vitro cytotoxicity of small molecules. This particular assay uses the kidney mesenchymal cell line which is derived from normal human renal glomeruli.
NCGC Assay Protocol Summary:
The CellTiter-Glo luminescent cell viability assay (Promega) is a homogeneous method to measure the number of viable cells in culture. The end point readout of this assay is based on quantitation of intracellular ATP, an indicator of metabolic activity, using the luciferase reaction. Luciferase catalyzes the oxidation of beetle Luciferin to oxyluciferin and light in the presence of ATP. The luminescent signal is proportional to amount of ATP present.
Using the CellTiter-Glo luminescent cell viability assay, the amount of cellular ATP was measured in the kidney mesenchymal cell line with complete culture medium following compound treatment for 40 hours. The assay was performed in opaque white Kalypsys 1536-well plates. In the screen, tamoxifen and doxorubicin were used as positive controls. Library compounds were measured for their ability to cause acute toxicity in the cell line, as reflected by a decrease in intracellular ATP levels, in a concentration-dependent manner. […] AC50 values were determined from concentration-response data modeled with the standard Hill equation.
qHTS protocol for CellTiter Glo kidney mesenchymal cells cellular assay
[Step] [Parameter] [Value] [Description]
1. Reagent; 5 uL; 1000 kidney mesenchymal cells/well
2. Time; 5 hr; 37 °C incubation
4. Controls; 23 nL; Tamoxifen 0.34 uM to 100 uM & Doxorubicin 0.02 nM to 100 uM
5. Time; 40 hr; 37 °C incubation
6. Reagent; 5 uL; CellTiter Glo reagent
7. Time; 20 min; Room Temperature
8. Detection; Luminescence; Viewlux plate reader
Keywords: cell viability, cytotoxicity, Kidney mesenchymal cell line, luminescence, NTPHTS, NTPHTS_NCGC, NIEHS, EPA, DSSTox, MLSMR, MLSCN, NIH Roadmap, qHTS, NCGC
Potency means the concentration at half of the fitted maximal effect.

Compound | activity change, negative = cytotoxicity | Potency
Nc1ccccc1C(=O)OCCc1ccccc1 | -10.6% | 
c1ccc2cc3c(cc2c1)-c1cccc2cccc-3c12 | -7.17% | 
CCCCCCCCn1sccc1=O |  | 12.6 µM (active)
N#CSCSC#N |  | 12.6 µM (active)
CC(C)CC(C)Nc1ccc(Nc2ccccc2)cc1 (configuration not stated) | -3.95% | 
O=C1C2(Cl)C3(Cl)C4(Cl)C(Cl)(Cl)C5(Cl)C3(Cl)C1(Cl)C5(Cl)C24Cl (configuration not stated) | -92.3% (active) | 31.6 µM (active)
FC(F)(F)c1ccc(Cl)cc1 | 6.53% | 
O=C(O)C1C(C(=O)O)C2(Cl)C(Cl)=C(Cl)C1(Cl)C2(Cl)Cl (configuration not stated) | 5.13% | 
ClC1=C(Cl)C2(Cl)C3C(Cl)C(Cl)CC3C1(Cl)C2(Cl)Cl (configuration not stated) | -47.6% | 
C#CCO | 7.98% | 
C(=NC1CCCCC1)=NC1CCCCC1 | -10.5% | 
O=C(CCl)c1ccccc1 | -109% (active) | 
O=[N+]([O-])c1cc(C(F)(F)F)cc([N+](=O)[O-])c1Cl | -10.7% | 
Oc1c(Br)c(Br)c(Br)c(Br)c1Br | -16.7% | 
[CH3][Hg][Cl] |  | 6.31 µM (active)
N#CC(Cl)Cl | 2.72% | 
Clc1ccc(C(c2ccc(Cl)cc2)C(Cl)Cl)cc1 | -10.3% | 
OC(c1ccc(Cl)cc1)(c1ccc(Cl)cc1)C(Cl)(Cl)Cl | -4.52% | 
COP(=O)(OC)O/C(=C\Cl)c1cc(Cl)c(Cl)cc1Cl | -1.36% | 
CN(C)c1ccc(N=O)cc1 |  | 31.6 µM (active)
C[C@@H]1CC[C@@]2(OC1)O[C@H]1[C@@H](O)[C@H]3[C@@H]4CC[C@H]5C[C@@H](O[C@@H]6O[C@H](CO)[C@H](O[C@@H]7O[C@H](CO)[C@@H](O)[C@H](O[C@@H]8OC[C@@H](O)[C@H](O)[C@H]8O)[C@H]7O[C@@H]7O[C@H](CO)[C@@H](O)[C@H](O[C@@H]8O[C@H](CO)[C@@H](O)[C@H](O)[C@H]8O)[C@H]7O)[C@H](O)[C@H]6O)[C@H](O)C[C@]5(C)[C@H]4CC[C@]3(C)[C@H]1[C@@H]2C |  | 31.6 µM (active)
